Test results from ChEMBL document CHEMBL1961873, “Compounds: GSK PKIS; Assays: Nanosyn kinase panel” (2012).
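Also: values are mean inhibition of KIT, from the GSK PKIS dataset.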

The compounds below were run against Mast/stem cell growth factor receptor Kit (Homo sapiens) (UniProt P10721). Conditions: at 0.1 µM.
Sequence of Mast/stem cell growth factor receptor Kit (Homo sapiens) (P10721 whole entry): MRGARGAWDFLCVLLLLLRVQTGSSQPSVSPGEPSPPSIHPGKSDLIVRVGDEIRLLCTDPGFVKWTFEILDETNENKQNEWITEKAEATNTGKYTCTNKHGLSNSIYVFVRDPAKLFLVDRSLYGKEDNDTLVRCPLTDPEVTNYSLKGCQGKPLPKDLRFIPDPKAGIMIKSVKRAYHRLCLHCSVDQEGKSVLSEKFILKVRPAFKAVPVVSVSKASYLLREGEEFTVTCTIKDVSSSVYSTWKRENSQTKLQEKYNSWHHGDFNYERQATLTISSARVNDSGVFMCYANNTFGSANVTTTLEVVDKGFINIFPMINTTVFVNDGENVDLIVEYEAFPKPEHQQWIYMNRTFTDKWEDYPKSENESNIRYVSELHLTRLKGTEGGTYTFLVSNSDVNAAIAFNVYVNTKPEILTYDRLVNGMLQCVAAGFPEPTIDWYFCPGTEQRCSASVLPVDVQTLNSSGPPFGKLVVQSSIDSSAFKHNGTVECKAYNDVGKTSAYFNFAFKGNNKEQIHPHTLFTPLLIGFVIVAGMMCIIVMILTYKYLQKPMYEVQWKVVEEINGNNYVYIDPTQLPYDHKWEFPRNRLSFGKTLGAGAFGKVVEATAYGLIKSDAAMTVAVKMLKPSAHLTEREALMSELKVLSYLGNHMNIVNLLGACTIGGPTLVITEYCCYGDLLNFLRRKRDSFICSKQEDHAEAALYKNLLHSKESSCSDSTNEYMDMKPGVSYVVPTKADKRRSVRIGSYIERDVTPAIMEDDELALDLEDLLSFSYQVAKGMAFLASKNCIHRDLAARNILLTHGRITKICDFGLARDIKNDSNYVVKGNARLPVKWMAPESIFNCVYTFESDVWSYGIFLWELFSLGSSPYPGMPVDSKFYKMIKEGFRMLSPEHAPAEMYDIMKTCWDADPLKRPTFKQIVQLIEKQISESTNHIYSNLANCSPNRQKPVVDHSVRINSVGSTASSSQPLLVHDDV
For `CCN(CC)Cc1ccc(Nc2nccc(-c3cnn4ncccc34)n2)cc1`, the inhibition was 64.8%.
In the case of `CCC(=O)Nc1ccc(C)c(-c2ccc(C(=O)NCC3CC3)cc2)c1`, the inhibition is reported as 4.93%.
`COc1cc(C)c(N(C)C(=O)CN(C)C)cc1Nc1nc(Nc2cccc(F)c2C(N)=O)c2cc[nH]c2n1` gave an inhibition of 0.03%.
`CCc1cccc(CC)c1/C=C/c1cncc(C(=O)NC)c1` gave an inhibition of 1%.
In the case of `COc1ccc2cc(-c3c(-c4ccncc4)nc(-c4ccc(S(C)(=O)=O)cc4C)n3C)ccc2c1`, the inhibition is reported as 5.09%.
`Cc1nnc(-c2ccc(C)c(-c3ccc(C(=O)NCc4ccc(Cl)cc4)cc3)c2)o1` showed an inhibition of 4.95%.
In the case of `COc1cc(Nc2ncc(-c3ccccc3)o2)cc(OC)c1OC`, the inhibition is reported as 85.4%.
Work on `NCc1ccc(-n2c(-c3nonc3N)nc3cnccc32)cc1` yielded an inhibition of 5.81%.
Compound `COc1cc2ncn(-c3cc(OCCc4ccccc4)c(C(N)=O)s3)c2cc1OC` has an inhibition of 0.95%.
Compound `O=C(Nc1ccc(Oc2ccc3[nH]c(NC(=O)c4ccccc4)nc3c2)cc1)Nc1cc(C(F)(F)F)ccc1F` has an inhibition of 10.4%.
With `O=C1Nc2ccc(I)cc2C1=Cc1cc(Br)c(O)c(Br)c1` the inhibition was 5.45%.
For `C[C@@H](Oc1cc(-n2cnc3ccc(OCC4CCN(C)CC4)cc32)sc1C(N)=O)c1ccccc1Cl`, the inhibition was 5.23%.
With `CN(C)CCOc1ccc(-c2cc(-c3ccc4c(c3)CCC4=NO)c(-c3ccncc3)o2)cc1` the inhibition was -2.06%.
In the case of `O=C1NC(=O)C(c2cccc(Cl)c2)=C1Nc1ccc(Cl)c(C(=O)O)c1`, the inhibition is reported as 6.54%.
Compound `NS(=O)(=O)c1ccc(N/N=C2\C(=O)Nc3ccc(C(=O)NCCCn4ccnc4)cc32)cc1` has an inhibition of 4.8%.
With `COc1cc(Nc2ncc3c(C)nc(-c4cccc(C(F)(F)F)c4)n3n2)cc(OC)c1OC` the inhibition was 11.1%.
